# Out of some 68,000 compounds screened, about 2,700 (4%) showed an effect of 50% or more. The list comes from a sample in which strong results are over-represented; it also holds similar structures and randomly drawn compounds.
# Tested on: Plasmodium berghei
# Assay: Screen against P. berghei liver stage (PbLuc), transformed with Luciferase, at 2uM
# Format: functional, HepG2
# Conditions: tested at 2 uM
row,SMILES,INHIBITION
1,O=C(c1ccc(Cl)o1)N1CCCC(c2cc(C(F)(F)F)[nH]n2)C1 (stereo not given),-102.06%
2,O=C(c1ccno1)N1CCO[C@]2(CCC[C@@H]2COCc2ccncc2)C1,64.99%
3,Cc1noc(C(C)C)c1C(=O)NCCC(=O)N1CCCCC1,11.57%
4,O=C(Nc1ccccc1)[C@H]1O[C@H](CCN2CCCCC2)CC[C@@H]1O,4.04%
5,O=C(c1ccccc1OCC1CC1)N1CCCC1Cn1cccn1 (stereo not given),-12.5%
6,CCS(=O)(=O)N1CCC2(CCCN(Cc3ccc(F)c(F)c3)C2=O)C1 (stereo not given),50.59%
7,CC(C)(C)c1nnc(CSc2ccccn2)o1,58.9%
8,CC(C)c1cc(C(=O)NCCN2CCCS2(=O)=O)n[nH]1,-61.61%
9,Cc1ccc(C2CCCCCN2CCCS(C)(=O)=O)o1 (stereo not given),38.67%
10,Cn1cc(C(=O)N2CC[C@@H]3[C@@H]2CCN3Cc2ccncc2)cn1,70.31%
11,CCc1[nH]ncc1C(=O)N1CCN(c2nc(C)cc(OC)n2)CC1,51.83%
12,COC(=O)CCn1ccc(=O)c2cc(F)ccc21,-17.26%
13,COc1ccc(CN2CCOC(CCc3ccnc(N)c3)C2)cc1 (stereo not given),-152.49%
14,Cc1ccccc1OCC(O)CN1CCC(Cn2cccn2)CC1 (stereo not given),33.22%
15,Cc1nc(C)n(CC2CN(CCc3ccncc3)CCO2)n1 (stereo not given),70.27%
16,CCCn1cc(-c2cc(-c3c[nH]cn3)c(C#N)c(N)n2)c(C)n1,38.15%
17,CC(C)N1CCC(CC(=O)N(C)C(C)c2cncs2)CC1 (stereo not given),17.73%
18,O=C(CCc1nc(Cl)n[nH]1)N1CCC2(CCCN(CC3CCC3)C2=O)C1 (stereo not given),57.34%
19,Cc1nc(CN2C(=O)COC3(CCN(CC4CC4)CC3)C2C)cs1 (stereo not given),35.26%
20,Cc1nc(CNC(=O)N(C)Cc2cnn(C)c2)cs1,29.19%
21,CC(C)C(=O)N1CC[C@H]2N(C)CC[C@@]2(C(=O)Nc2ccccc2)CC1,17.69%
22,CN(C)c1ccc(CCCNC(=O)NCC(O)c2ccsc2)cc1 (stereo not given),34.55%
23,CC(=O)N(C)CC(=O)NC(C)c1ccc(OCCC(C)C)cc1 (stereo not given),29.41%
24,Cc1nc(-c2ccc(S(=O)(=O)N3CCC4(CC3)OCCO4)cc2)co1,13.93%
25,CC(C)OCCOCc1cccc(NC(=O)NCCn2ccnc2)c1,3.85%
26,Cc1ccc(Oc2ncccc2C(=O)O)c(C)c1,50.61%
27,Cc1ccc(CNC(=O)Cn2c(=O)c3cccnc3n2C)cc1F,16.93%
28,CC(=O)NS(=O)(=O)c1ccc(F)c(C(F)(F)F)c1,-38.34%

row,SMILES,INHIBITION
1,O=C(c1cccnc1)N1CCC2(CCN(C(=O)N3CCCC3)CC2)C1,-11.34%
2,CCC(NC(=O)c1cccc(N2CCCC2=O)c1)c1ccc(OC)cc1 (stereo not given),30.34%
3,Cc1oncc1C(=O)N1CC[C@H]2[C@H]1CCN2S(C)(=O)=O,15.36%
4,COc1c(C2CCCN2C(=O)c2ccc(C(N)=O)s2)c(C)nn1C (stereo not given),-21.71%
5,N[C@H]1CN(CCOc2ccc(F)cc2)C[C@@H]1C1CC1,55.85%
6,Cn1cccc1CCC(=O)N1CCC2(CC1)c1ccccc1CC2O (stereo not given),-57.12%
7,Cc1cccc(-c2ccc(C(=O)NCC3CCCO3)c(=O)[nH]2)c1 (stereo not given),57.77%
8,CC(C)c1noc(-c2ccc(NC(=O)NCC(O)C(C)C)cc2)n1 (stereo not given),-10.44%
9,CC1(C)CC1(C(=O)N1CC(c2cccnc2)C1)c1ccc(F)cc1 (stereo not given),41.05%
10,Cn1ccnc1CN1CCC(CNS(=O)(=O)c2cccnc2)C1 (stereo not given),-43.75%
11,Cc1cc(Br)cnc1NCCN1CCC(N(C)C)CC1,64.9%
12,CN1CCOC[C@H]1c1nc(-c2ccncc2)c[nH]1,28.45%
13,NC(=O)C1CCN(C(=O)c2cccn2Cc2cccs2)CC1,3.97%
14,c1ccc2c(c1)N(CC1CCOC1)CC21CCN(c2cnccn2)CC1 (stereo not given),-39.01%
15,CCOc1cc(C)nc(N2CCN(C(=O)c3csnn3)CC2)n1,-14.16%
16,Cc1cc(C)cc(N2CCN(Cc3cccc(CCN)c3)CC2=O)c1,10.92%
17,CCC(C)C(=O)Nc1ccc(CCN2CCOCC2)cc1 (stereo not given),31.65%
18,COCCN1CCC2(CC1)CC(Nc1ccc(C)nn1)CO2 (stereo not given),7.72%
19,O=C(CN1CC(c2nc(-c3ccco3)no2)C1)NCc1ccc(F)cc1,25.69%
20,CN(Cc1ccco1)Cc1cnc2n1CCN(S(C)(=O)=O)CC2,9.1%
21,CC(=O)N1CCC(Oc2ccc(Cl)cn2)CC1,64.16%
22,Cc1c(C2CC2)n[nH]c1NC(=O)C1CCCN(C(=O)NCC(C)C)C1 (stereo not given),-7.81%
23,Cc1ccc2nc(C3CCCN3Cc3csc(C)n3)[nH]c2c1 (stereo not given),29.53%
24,O=C(Nc1cc(CSCCO)ccn1)c1ccc(Cl)o1,-32.88%
25,O=C(Cn1nc(C(F)(F)F)c(Br)c1C1CC1)N1CCOCC1,6.33%
26,Cc1c(-c2cc(C(=O)N3CCc4ncc(Cl)cc4C3)on2)cnn1C,-30.88%
27,Cc1ccc(S(=O)(=O)N2CCOCC2C(N)=O)c(F)c1 (stereo not given),14.17%
